Test results: the supplement of paper PMC10849652
Of roughly 8,800 targets only a part is listed; those with a hit were picked by preference. About 0.5% of all pairs of compound and target were hits. A number with no mark means an inactive call.

Experiments:
Assay in all cases: log2 fold change, soluble protein after heating vs DMSO (PISA); higher = thermal stabilisation; K562 lysate, 10 uM; active = over 0.2 and 3.5 SD of the protein, either way, in both replicates (recomputed)
[1] = compound: C1=CC=C(C=C1)[C@H](COC2=CC3=C(C=C2)NC(=O)N3)NC(=O)C4=CC=CN(C4=O)CC5=CC(=C(C=C5)F)F
Method in brief: (§1)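 Following dounce homogenisation of K562 pellets in PBS pH 7.4 with 1 mM MgCl2, crude extract at 1 mg/mL protein was incubated for 30 min with 10 μM compound. Aliquots were then heated for 3 min over 48°C-58°C and pooled, NP-40 was added to 0.5% at 4°C, and soluble protein was recovered as the supernatant at 21,000xg for 90 min. Channel-sum-equalised TMTpro 16plex LC-MS/MS quantified this protein. Each value, from duplicates, is a log-two fold change in thermal stability relative to solvent controls.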

[2] = compound: CC1=C(SC2=C1C(=N[C@H](C3=NN=C(N32)C)CC(=O)N)C4=CC=C(C=C4)Cl)C
Method in brief: as §1

[3] = compound: CC1=C2C(=CC=C1)N=C(N(C2=O)C3=CC=CC=C3C)CN4C=NC5=C(N=CN=C54)N
Method in brief: as §1

[4] = compound: Cc1sc2c(c1C)C(c1ccc(Cl)cc1)=N[C@@H](CC(=O)OC(C)(C)C)c1nnc(C)n1-2
Method in brief: as §1

[5] = compound: c1ccc([C@@H]2C[C@H]2NC2CCNCC2)cc1
Method in brief: as §1

Sequence of UniProt Q9BRS2 (Q9BRS2 whole entry, looked up): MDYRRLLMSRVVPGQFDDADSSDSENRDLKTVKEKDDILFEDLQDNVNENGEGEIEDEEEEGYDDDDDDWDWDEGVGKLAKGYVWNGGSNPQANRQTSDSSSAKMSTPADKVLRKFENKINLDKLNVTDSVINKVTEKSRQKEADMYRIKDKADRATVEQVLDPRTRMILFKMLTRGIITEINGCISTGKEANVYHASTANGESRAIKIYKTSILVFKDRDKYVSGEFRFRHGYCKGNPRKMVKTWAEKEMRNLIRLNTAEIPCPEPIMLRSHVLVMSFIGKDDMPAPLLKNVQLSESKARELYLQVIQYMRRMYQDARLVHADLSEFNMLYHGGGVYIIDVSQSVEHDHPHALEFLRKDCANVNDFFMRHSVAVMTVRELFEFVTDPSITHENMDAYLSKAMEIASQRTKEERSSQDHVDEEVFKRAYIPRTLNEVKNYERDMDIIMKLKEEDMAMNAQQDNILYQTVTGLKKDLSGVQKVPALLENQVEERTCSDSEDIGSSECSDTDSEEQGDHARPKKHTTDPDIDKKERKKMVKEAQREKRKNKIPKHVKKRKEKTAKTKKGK
Sequence of UniProt Q92930 (Q92930 whole entry, looked up): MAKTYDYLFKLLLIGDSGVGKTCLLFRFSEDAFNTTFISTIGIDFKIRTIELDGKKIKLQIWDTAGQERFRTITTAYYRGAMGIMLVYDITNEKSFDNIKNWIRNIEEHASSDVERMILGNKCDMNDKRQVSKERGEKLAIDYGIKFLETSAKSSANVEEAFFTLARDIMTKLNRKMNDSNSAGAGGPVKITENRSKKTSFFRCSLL
Sequence of UniProt Q99708 (Q99708 whole entry, looked up): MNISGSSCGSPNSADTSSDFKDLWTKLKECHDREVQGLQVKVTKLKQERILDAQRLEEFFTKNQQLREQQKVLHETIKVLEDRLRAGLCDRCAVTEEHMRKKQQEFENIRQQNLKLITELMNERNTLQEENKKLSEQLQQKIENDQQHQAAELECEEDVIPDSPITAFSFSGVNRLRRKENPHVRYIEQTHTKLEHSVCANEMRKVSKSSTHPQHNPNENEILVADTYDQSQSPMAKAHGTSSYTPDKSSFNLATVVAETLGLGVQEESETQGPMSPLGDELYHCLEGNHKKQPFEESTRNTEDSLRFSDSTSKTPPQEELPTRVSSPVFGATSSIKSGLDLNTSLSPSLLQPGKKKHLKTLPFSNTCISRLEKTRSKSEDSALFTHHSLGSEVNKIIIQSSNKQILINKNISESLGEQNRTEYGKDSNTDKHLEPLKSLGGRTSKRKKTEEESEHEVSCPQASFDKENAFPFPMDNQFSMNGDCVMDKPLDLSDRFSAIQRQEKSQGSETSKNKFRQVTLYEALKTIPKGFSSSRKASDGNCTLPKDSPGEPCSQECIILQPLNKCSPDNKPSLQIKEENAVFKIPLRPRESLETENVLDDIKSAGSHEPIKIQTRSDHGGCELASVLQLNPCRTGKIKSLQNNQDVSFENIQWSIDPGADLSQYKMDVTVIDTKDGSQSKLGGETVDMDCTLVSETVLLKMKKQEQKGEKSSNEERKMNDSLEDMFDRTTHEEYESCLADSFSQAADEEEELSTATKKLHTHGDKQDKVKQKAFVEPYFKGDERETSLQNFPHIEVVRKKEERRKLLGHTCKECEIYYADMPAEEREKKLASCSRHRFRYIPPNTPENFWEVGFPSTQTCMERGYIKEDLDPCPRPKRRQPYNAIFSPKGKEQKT
Sequence of UniProt Q14644 (Q14644 whole entry, looked up): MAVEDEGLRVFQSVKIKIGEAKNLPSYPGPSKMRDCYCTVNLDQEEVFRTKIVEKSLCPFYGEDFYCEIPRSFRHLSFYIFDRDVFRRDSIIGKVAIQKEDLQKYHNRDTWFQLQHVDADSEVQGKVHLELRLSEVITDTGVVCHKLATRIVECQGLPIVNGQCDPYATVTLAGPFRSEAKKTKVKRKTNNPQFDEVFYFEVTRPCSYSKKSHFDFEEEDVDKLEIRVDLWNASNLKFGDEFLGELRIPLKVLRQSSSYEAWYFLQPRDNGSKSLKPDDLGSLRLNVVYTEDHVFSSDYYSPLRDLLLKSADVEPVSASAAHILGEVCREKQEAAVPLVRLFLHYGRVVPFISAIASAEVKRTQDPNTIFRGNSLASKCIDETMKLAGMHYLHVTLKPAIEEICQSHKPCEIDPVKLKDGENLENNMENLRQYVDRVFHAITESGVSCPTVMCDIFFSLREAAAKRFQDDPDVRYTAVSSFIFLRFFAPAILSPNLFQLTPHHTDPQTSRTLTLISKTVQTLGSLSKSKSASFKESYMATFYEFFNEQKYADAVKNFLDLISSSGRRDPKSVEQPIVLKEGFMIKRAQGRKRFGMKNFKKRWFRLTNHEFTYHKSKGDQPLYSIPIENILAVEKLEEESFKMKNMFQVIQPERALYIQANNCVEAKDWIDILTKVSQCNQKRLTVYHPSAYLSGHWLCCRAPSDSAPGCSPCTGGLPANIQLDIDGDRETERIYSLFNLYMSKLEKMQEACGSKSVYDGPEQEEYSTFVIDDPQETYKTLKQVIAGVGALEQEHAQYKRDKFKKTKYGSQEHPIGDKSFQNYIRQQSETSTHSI
Sequence of UniProt P31040 (P31040 whole entry, looked up): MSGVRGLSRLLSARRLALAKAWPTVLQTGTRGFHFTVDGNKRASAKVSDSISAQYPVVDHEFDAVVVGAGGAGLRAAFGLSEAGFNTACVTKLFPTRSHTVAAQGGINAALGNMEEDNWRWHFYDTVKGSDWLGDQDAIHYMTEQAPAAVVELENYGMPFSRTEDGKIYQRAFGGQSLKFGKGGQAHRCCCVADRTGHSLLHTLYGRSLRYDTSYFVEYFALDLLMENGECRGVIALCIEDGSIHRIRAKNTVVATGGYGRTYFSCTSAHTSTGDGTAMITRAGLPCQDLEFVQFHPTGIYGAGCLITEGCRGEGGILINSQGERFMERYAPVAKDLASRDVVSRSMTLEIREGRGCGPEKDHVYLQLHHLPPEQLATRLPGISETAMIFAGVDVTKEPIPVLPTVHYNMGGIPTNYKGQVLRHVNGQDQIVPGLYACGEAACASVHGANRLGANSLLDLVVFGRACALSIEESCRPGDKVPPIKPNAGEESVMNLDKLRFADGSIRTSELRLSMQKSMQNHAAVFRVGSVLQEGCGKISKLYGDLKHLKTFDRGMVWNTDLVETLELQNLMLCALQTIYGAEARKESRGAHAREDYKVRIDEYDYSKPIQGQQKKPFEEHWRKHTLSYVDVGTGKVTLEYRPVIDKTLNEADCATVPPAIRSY
Sequence of UniProt Q13464 (Q13464 whole entry, looked up): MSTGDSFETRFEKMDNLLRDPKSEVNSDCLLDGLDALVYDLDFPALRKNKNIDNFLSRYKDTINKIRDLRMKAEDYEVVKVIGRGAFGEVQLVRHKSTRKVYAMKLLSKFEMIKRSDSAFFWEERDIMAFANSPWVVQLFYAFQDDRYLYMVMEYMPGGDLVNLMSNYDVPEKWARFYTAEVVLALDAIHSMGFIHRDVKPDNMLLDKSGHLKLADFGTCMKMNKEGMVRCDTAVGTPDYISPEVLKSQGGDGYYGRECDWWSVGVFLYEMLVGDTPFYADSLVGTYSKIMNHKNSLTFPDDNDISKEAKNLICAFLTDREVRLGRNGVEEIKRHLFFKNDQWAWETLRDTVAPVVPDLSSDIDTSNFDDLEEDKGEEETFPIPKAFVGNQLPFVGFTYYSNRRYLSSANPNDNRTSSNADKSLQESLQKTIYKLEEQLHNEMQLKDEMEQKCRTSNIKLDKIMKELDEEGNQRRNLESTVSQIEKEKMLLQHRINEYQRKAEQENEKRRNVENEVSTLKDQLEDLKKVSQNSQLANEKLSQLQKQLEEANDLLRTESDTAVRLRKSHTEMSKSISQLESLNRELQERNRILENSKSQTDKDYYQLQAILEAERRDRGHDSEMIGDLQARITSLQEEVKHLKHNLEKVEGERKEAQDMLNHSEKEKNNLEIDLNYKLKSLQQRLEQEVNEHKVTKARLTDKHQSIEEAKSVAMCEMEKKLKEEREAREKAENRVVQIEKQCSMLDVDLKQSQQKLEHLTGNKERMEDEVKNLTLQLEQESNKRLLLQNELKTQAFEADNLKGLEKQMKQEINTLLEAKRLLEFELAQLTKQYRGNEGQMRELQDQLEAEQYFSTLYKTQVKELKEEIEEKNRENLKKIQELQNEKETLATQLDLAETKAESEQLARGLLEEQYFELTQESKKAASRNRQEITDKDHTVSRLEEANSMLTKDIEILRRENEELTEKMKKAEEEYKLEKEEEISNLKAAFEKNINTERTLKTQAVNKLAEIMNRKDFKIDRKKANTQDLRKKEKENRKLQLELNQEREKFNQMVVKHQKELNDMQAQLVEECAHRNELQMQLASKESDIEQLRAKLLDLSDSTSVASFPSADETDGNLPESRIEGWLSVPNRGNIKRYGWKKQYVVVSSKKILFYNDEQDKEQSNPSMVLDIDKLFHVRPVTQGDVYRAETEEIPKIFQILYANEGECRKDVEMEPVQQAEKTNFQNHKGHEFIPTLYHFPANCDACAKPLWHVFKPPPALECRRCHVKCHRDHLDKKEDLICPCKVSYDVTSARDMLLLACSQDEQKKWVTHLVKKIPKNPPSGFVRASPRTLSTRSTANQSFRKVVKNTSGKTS
Sequence of UniProt P51159 (P51159 whole entry, looked up): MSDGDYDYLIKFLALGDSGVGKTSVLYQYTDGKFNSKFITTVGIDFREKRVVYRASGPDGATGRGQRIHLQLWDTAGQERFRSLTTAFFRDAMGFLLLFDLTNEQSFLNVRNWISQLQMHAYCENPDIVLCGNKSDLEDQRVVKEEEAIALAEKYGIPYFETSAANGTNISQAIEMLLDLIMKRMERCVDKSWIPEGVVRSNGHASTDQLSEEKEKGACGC
Sequence of UniProt Q15287 (Q15287 whole entry, looked up): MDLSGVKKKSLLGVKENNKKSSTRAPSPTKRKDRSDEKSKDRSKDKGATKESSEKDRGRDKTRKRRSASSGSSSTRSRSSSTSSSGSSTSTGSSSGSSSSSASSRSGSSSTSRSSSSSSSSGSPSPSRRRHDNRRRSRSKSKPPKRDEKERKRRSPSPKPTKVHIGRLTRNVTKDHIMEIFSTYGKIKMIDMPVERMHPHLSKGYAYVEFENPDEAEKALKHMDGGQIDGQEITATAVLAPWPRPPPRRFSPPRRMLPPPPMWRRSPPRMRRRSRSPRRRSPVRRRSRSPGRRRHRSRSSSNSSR

| Target | log2 fold change [1] | log2 fold change [2] | log2 fold change [3] | log2 fold change [4] | log2 fold change [5] |
| --- | --- | --- | --- | --- | --- |
| RIOK2 (UniProt Q9BVS4) | 0.002 | -0.018 | 0.009 | -0.023 | -0.022 |
| SBF1 isoform 4 (UniProt O95248) | -0.08 | 0.001 | -0.094 | 0.092 | 0.072 |
| RELN (UniProt P78509) | 0.033 | -0.007 | 0.025 | -0.089 | -0.036 |
| RASA3 (UniProt Q14644) | -0.066 | 0.149 | 0.078 | 0.078 | 0.047 |
| RBM42 (UniProt Q9BTD8) | -0.014 | -0.003 | 0.107 | 0.103 | -0.006 |
| RPAP1 (UniProt Q9BWH6) | -0.006 | 0.018 | 0.015 | -0.038 | 0.028 |
| RAB27A (UniProt P51159) | 0.052 | 0.028 | -0.007 | -0.013 | 0.181 |
| RRM1 (UniProt P23921) | 0.014 | 0.028 | 0.042 | 0.028 | 0.004 |
| RAB3IL1 (UniProt Q8TBN0) | 0.047 | 0.008 | 0.02 | 0.007 | 0.039 |
| RIPK1 (UniProt Q13546) | -0.019 | -0.015 | -0.009 | -0.04 | -0.021 |
| RETSAT (UniProt Q6NUM9) | 0.103 | -0.037 | 0.148 | -0.145 | -0.015 |
| SAP30 (UniProt O75446) | 0.029 | -0.029 | 0.009 | 0.014 | -0.026 |
| RPN2 (UniProt P04844) | -0.001 | -0.01 | 0.01 | -0.008 | -0.009 |
| REEP6 (UniProt Q96HR9) | 0.038 | -0.081 | 0.005 | -0.107 | -0.181 |
| SEC13 isoform 3 (UniProt P55735) | 0.022 | -0.013 | -0.001 | -0.029 | 0.191 |
| SAR1B (UniProt Q9Y6B6) | -0.006 | -0.007 | -0.01 | -0.068 | 0.052 |
| REL isoform 2 (UniProt Q04864) | 0.017 | 0 | -0.003 | 0.031 | 0.03 |
| RANBP2 (UniProt P49792) | -0.019 | -0.009 | 0.002 | 0.003 | 0.02 |
| RBBP8 isoform 2 (UniProt Q99708) | -0.031 | -0.133 | 0.093 | 0.046 | -0.014 |
| SAR1A (UniProt Q9NR31) | 0.066 | 0.038 | 0.005 | -0.116 | -0.009 |
| RAP1GAP isoform 4 (UniProt P47736) | 0.019 | -0.012 | -0.019 | -0.009 | 0.007 |
| RNPS1 (UniProt Q15287) | 0.014 | -0.003 | 0.06 | 0.036 | 0.016 |
| RFC4 (UniProt P35249) | -0.026 | -0.059 | 0.006 | 0.028 | 0.01 |
| RANBP6 (UniProt O60518) | 0.013 | -0.047 | 0.046 | 0.074 | 0.005 |
| RAB8B (UniProt Q92930) | -0.067 | 0.013 | -0.041 | -0.012 | 0.146 |
| RABEPK (UniProt Q7Z6M1) | -0.032 | 0.054 | 0.026 | 0.017 | -0.071 |
| RDH14 (UniProt Q9HBH5) | 0.123 | -0.016 | -0.076 | 0.102 | -0.058 |

| Target | log2 fold change [1] | log2 fold change [2] | log2 fold change [3] | log2 fold change [4] | log2 fold change [5] |
| --- | --- | --- | --- | --- | --- |
| RPS18 (UniProt P62269) | -0.009 | 0.046 | 0.024 | -0.003 | -0.075 |
| RTTN (UniProt Q86VV8) | 0.089 | -0.033 | -0.289 | 0.046 | 0.024 |
| RPL28 (UniProt P46779) | 0.042 | -0.02 | 0.001 | -0.008 | 0.041 |
| RRAGA (UniProt Q7L523) | 0.024 | -0.039 | 0.01 | -0.045 | -0.036 |
| RFWD3 (UniProt Q6PCD5) | -0.058 | 0.132 | 0 | -0.072 | 0.049 |
| ROCK1 (UniProt Q13464) | 0.019 | 0.027 | 0.023 | -0.016 | -0.008 |
| RPS6KB1 (UniProt P23443) | 0.029 | -0.051 | 0.027 | 0.023 | -0.018 |
| RAB1B (UniProt Q9H0U4) | -0.015 | 0.021 | 0.056 | 0.013 | -0.17 |
| RPS6KA3 (UniProt P51812) | -0.049 | -0.031 | -0.008 | 0.009 | -0.061 |
| SCO1 (UniProt O75880) | -0.021 | 0.017 | 0 | 0.136 | -0.027 |
| SDHC (UniProt Q99643) | -0.045 | -0.016 | 0.035 | -0.085 | -0.09 |
| SELENOK (UniProt Q9Y6D0) | 0.061 | -0.074 | -0.05 | -0.181 | -0.311 |
| RPL31 (UniProt P62899) | 0.016 | 0.013 | -0.027 | 0.041 | -0.022 |
| RIC1 (UniProt Q4ADV7) | -0.086 | 0.186 | 0 | 0.081 | 0.138 |
| RAD17 (UniProt O75943) | -0.031 | -0.077 | 0.047 | -0.066 | 0.002 |
| RSU1 (UniProt Q15404) | 0.056 | 0.004 | -0.004 | -0.017 | 0.157 |
| SESN2 (UniProt P58004) | -0.074 | 0.01 | -0.025 | -0.004 | -0.01 |
| RAB3IL1 (UniProt E9PK89) | -0.109 | 0.057 | 0.014 | -0.189 | -0.006 |
| RIOK1 (UniProt Q9BRS2) | -0.026 | -0.031 | -0.003 | -0.006 | -0.015 |
| RPL36AL (UniProt Q969Q0) | 0.074 | -0.049 | -0.03 | 0.274 | 0.015 |
| QTRT2 isoform 4 (UniProt Q9H974) | -0.004 | 0.014 | -0.03 | -0.019 | -0.157 |
| RMC1 (UniProt Q96DM3) | -0.013 | 0.018 | -0.052 | 0.05 | 0.007 |
| RAPGEF4 (UniProt Q8WZA2) | 0 | 0.092 | 0.06 | -0.274 | -0.558 |
| RAB6D (UniProt Q53S08) | -0.045 | 0.01 | 0.034 | -0.003 | -0.045 |
| RCOR1 (UniProt Q9UKL0) | -0.034 | 0.03 | -0.003 | -0.023 | 0.494 (active) |
| SDHA (UniProt P31040) | 0.114 | -0.012 | -0.012 | 0.005 | -0.007 |
